Compound activity deposited in PubChem BioAssay by National Center for Advancing Translational Sciences (NCATS).
CHX counter – Cycloheximide Counterscreen for Small Molecule Inhibitors of Shiga Toxin; cell reporter, cycloheximide protein synthesis inhibition counterscreen; hit rate 12% among 300,000; max response, %; in the data active = max response mostly above about 13%, no sharp cut-off; inactive = mostly below about 14%; note: read at 38.3 µM for the half of the compounds with a filed dose
Pf growth 48h – Primary qHTS for delayed death inhibitors of the malarial parasite plastid, 48 hour incubation; Potency, µM (series often up to 28.7 µM), hits mostly inhibitors; P. falciparum luciferase growth in erythrocytes, 48 h; hit rate 5.9% among 310,000
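Luminescence readout; reporter = integrated firefly luciferase in P. falciparum. RBC culture at 2% hematocrit, 0.1% parasitemia final, 37 C/5% CO2; decreased signal taken as growth inhibition.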
Shiga inhibitor – A qHTS for Small Molecule Inhibitors of Shiga Toxin. AID 2315, 2010. Vero cells, Shiga toxin protein synthesis inhibition reporter. hit rate 9.2% among 290,000. inhibition, % at 38.7 µM; in the data active = inhibition mostly above about 28%, no sharp cut-off; inactive = mostly below about 43%
Pf growth 96h – Primary qHTS for delayed death inhibitors of the malarial parasite plastid, 96 hour incubation; AID 504834, 2011; hit rate 6.9% among 320,000; Potency, µM (highest dose often 28.7 µM), most hits filed as inhibitors; P. falciparum luciferase reporter growth, 96 h
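Luminescence readout: decreased luciferase signal marks inhibited growth of reporter-expressing P. falciparum in infected red cells (2% hematocrit, 0.05% parasitemia final), exposed to compound two generations (96 h, 37 C, 5% CO2).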
AMA1 RON2 block – qHTS for Inhibitors of AMA1-RON; Towards Development of Antimalarial Drug Lead: Primary Screen. Plasmodium falciparum AMA1 (3D7) - RON2 peptide interaction. hit rate 0.2% among 360,000. AlphaScreen AMA1-biotinylated RON2 peptide binding. Potency, µM (titrated, usually from 58.2 µM), hits mostly inhibitors; note: nearly all actives have a fitted effect of over 45% in size
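AMA1 (3D7) with his tag at 25 nM final met compounds first, then biotinylated RON2 peptide at 25 nM; detection used donor plus acceptor beads, 10 µg/mL apiece, read by AlphaScreen after 30 min at room temperature.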
SARS PLP yeast – qHTS of Yeast-based Assay for SARS-CoV PLP | hit rate 0.19% among 330,000 | S. cerevisiae expressing SARS-CoV PLpro, growth rescue | Potency, µM (doses to about 32.9 µM), usual class: activators; calls by dose curve; note: nearly all actives have a fitted effect of over 55% in size
Numbers stand for hits; – = inactive; ? = inconclusive; · = no result shown; [ ] = another dose, or the depositor's remark. Most compounds without a hit are left out; they make up all but 19% or so of the library. Unless noted, calls come from the whole dose curve; as a rule, active = well fitted curve in the direction sought with a large enough effect; inconclusive = small, poorly fitted or top-dose-only effect, or another doubt; inactive = no such curve, though single readings can be large; an effect the other way counts as inactive or inconclusive.

SMILES | CHX counter | Pf growth 48h | Shiga inhibitor | Pf growth 96h | AMA1 RON2 block | SARS PLP yeast
CSc1nnc(-c2ccccc2Cl)n1N | – | – | – | 10µM | – | –
CC1SCCN1S(=O)(=O)c1ccc2ccccc2c1 (stereo not drawn) | – | – | – | – | – | –
COCCN(Cc1nc(C2(c3ccc(C)cc3)CCCC2)no1)C(C)C | – | ? | – | 13µM | – | –
CCc1ccc(Nc2cc(=O)n(C3CCCCC3)c(=O)[nH]2)cc1 | 30.2 | 0.147µM | 86.5 | – | – | –
O=C(CSc1ccc(-c2ccccn2)nn1)Nc1ccc(F)c(F)c1 | – | – | – | – | – | ?
O=C(Cc1ccc(S(=O)(=O)N2CCOCC2)s1)Nc1cc(C(F)(F)F)ccc1N1CCCC1 | · | 11.7µM | · | ? | ? | –
Cc1ccc(CNc2oc(C)nc2C#N)cc1 | – | – | – | – | – | –
CC(C)c1ccc(NC(=O)CCNC(=O)N2CC(=O)Nc3ccccc32)cc1 | – | ? | – | ? | – | –
Nc1nc(-c2ccccn2)nc(N)c1Cc1c(F)cccc1Cl | 34 | 12µM | – | ? | ? | ?
O=C(Nc1ccccc1N1CCOCC1)C1CCCO1 (stereo not drawn) | · | · | · | · | –[11.6 µM] | –
CSc1ccc2c(c1)N(CCC1CCCCN1C)c1ccccc1S2 (stereo not drawn) | – | 9.3µM | – | ? | ? | –
Cn1c(-c2ccccc2)c(/C=N/NC(=O)c2cccnc2)c2ccccc21 | 21 | – | 68 | ? | – | –
CC(=O)c1csc(CS(=O)(=O)c2ccccn2)n1 | – | – | – | – | – | –
CC1(C)CC(=O)C2=C(C1)NC1=C(C(=O)c3ccccc31)C2c1ccc(Cl)cc1 (stereo not drawn) | – | ? | – | ? | ? | –
CC(C)=NOCC(=O)Nn1c(COc2c(C)cccc2C)nc2ccccc2c1=O | – | – | – | – | – | –
CN(C)c1ccc(C(CNC(=O)c2cccs2)N(C)C)cc1 (stereo not drawn) | 50 | – | 51 | – | – | –
CCc1ccc(C(=O)COC(=O)c2ccccc2OC)cc1 | 42.6 | – | 132.5 | – | – | –
Cc1noc(C)c1C(=O)Nc1cccnc1 | – | – | – | · | – | –
CC(C)(C)CN1CCC(Oc2cccc(C(=O)N3CCNC(=O)C3(C)C)c2)CC1 | – | – | – | 11.7µM | – | –
c1ccc(-c2cc3n(c2)CCc2ccccc2-3)cc1 | 14.9 | ? | 49.2 | – | – | –
O=C1CC(=O)N2N=C(c3ccc([N+](=O)[O-])cc3)SC2=N1 | – | ? | – | – | – | –
O=C(NC(=S)Nc1ccc(NC(=O)c2ccccc2)cc1)c1ccc(F)cc1 | – | 6.6µM | – | 6.6µM | – | –
CCN1/C(=C/C=C/c2oc3ccc(-c4ccccc4)cc3[n+]2CC)Oc2ccc(-c3ccccc3)cc21 | – | 0.93µM | – | – | ? | –
O=C(/C=C/[C@H]1O[C@@H](n2ccc(=O)[nH]c2=O)[C@H](O)[C@@H]1O)NCc1cccs1 | · | · | · | · | – | ·
CCCNC(=O)Nc1cccc(NC(C)=O)c1 | – | – | – | – | – | –
Cc1ccc(NC(=O)Cc2cc(C(=O)O)c3ccccc3n2)c(C)c1 | – | ? | – | ? | – | –
